Shiga toxin inh: Shiga toxin inhibition; 290,000 tested, 9.2% active; Vero cells, Shiga toxin protein synthesis inhibition reporter; inhibition, % at 38.7 µM; in the data active = inhibition mostly above about 28%, no sharp cut-off; inactive = mostly below about 43%
Sm TGR inh: S. mansoni TGR enzyme inhibition; 360,000 tested, 3% active; purified TGR, DTNB reduction, TNB absorbance 405 nm; AID 485364; Potency, µM (top dose mostly 114 µM), hits mostly inhibitors; note: nearly all actives have a fitted effect of over 60% in size
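First, TGR (20 nM dispensed) and NADPH were mixed with compound. Second, a 15 min room-temperature incubation followed. Third, further NADPH and then DTNB were added to start the reaction. Finally, TNB absorbance was monitored kinetically.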
Pf growth 48h: inhibits P. falciparum growth in the first generation, 48 h; P. falciparum luciferase growth in erythrocytes, 48 h; Potency, µM (series often up to 28.7 µM), actives largely listed as inhibitors; 310,000 tested, 5.9% active
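Luciferase-expressing P. falciparum in infected erythrocytes (2% hematocrit, 0.1% parasitemia final) in RPMI 1640/0.5% Albumax were exposed to compound for 48 hours at 37 C, 5% CO2; growth read as luminescence.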
CHX counter: counter-screen for Shiga toxin inhibitors: cycloheximide protein synthesis inhibition. cell reporter, cycloheximide protein synthesis inhibition counterscreen. max response, %. 300,000 tested, 12% active. AID 2314; in the data active = max response mostly above about 13%, no sharp cut-off; inactive = mostly below about 14%; note: read at 38.3 µM for the half of the compounds with a filed dose
Pf growth 96h: P. falciparum growth inhibition at 96 hours | 320,000 tested, 6.9% active | P. falciparum luciferase reporter growth, 96 h | Potency, µM (titrated, usually from 28.7 µM), hits mostly inhibitors
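Readout is luminescence from an integrated firefly luciferase in P. falciparum. Red cells, 2% hematocrit and 0.05% parasitemia final, were cultured with compound through two parasite generations (96 hours) at 37 C, 5% CO2.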
NS1 inh: blocks influenza NS1 protein function. Potency, µM (top dose mostly 46.1 µM). 270,000 tested, 0.4% active; calls by dose curve; note: actives are rising curves; nearly all actives have a fitted effect of over 50% in size
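S. cerevisiae expressing influenza A NS1, grown in glucose, washed, then diluted 1:100 into pH 6.0 -URA galactose medium with 23 nl compound. Growth recovery read as OD600; NS1-free strain serves as control.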
Large screens that a line does not name were inactive; ! = not confirmed by another sample. In the library only some 21% were active in any assay of this set; here they are far more common. Unless noted, calls come from the whole dose curve; as a rule, active = well fitted curve in the direction sought with a large enough effect; inconclusive = small, poorly fitted or top-dose-only effect, or another doubt; inactive = no such curve, though single readings can be large; an effect the other way counts as inactive or inconclusive.

COc1ccc(S(=O)(=O)N2CCOCC2)cc1Cl	Pf growth 96h inconclusive (no result: Pf growth 48h)
Cc1cc(C)c2cc(C#N)c(N3CCCN(C(=O)c4cnccn4)CC3)nc2c1	Pf growth 48h inconclusive, Pf growth 96h inconclusive
Cc1ccc(NC(=S)N(CCN(C)C)Cc2cc3cc(C)ccc3[nH]c2=O)cc1	Pf growth 48h inconclusive, Pf growth 96h inconclusive
Fc1ccc2c(c1)nnn2C1CCN(Cc2c(Cl)cccc2Cl)CC1	Pf growth 48h 10µM, Pf growth 96h 10µM
O=C(NCC(=O)N1CCOCC1)c1ccccc1	Shiga toxin inh 55, CHX counter 15
CCOc1ccc(-c2nc(N)ncc2Oc2ccccc2Br)c(O)c1	Pf growth 96h 3.3µM (no result: Pf growth 48h)
CN(C(=O)C1CCOC1)c1nnc(-c2ccccn2)s1 (stereo not drawn)	Shiga toxin inh 85.7, CHX counter 29.7, Pf growth 96h 13.1µM
CC(C(=O)NCc1ccccc1Cl)n1cc([N+](=O)[O-])cn1 (stereo not drawn)	none
O=C(/C=C/c1c(Cl)nc2ccccn12)N1CCN(c2ccccc2F)CC1	none
Cc1ccc(C(C(=O)NC2CCCC2)N(Cc2ccc3c(c2)OCO3)C(=O)Cc2cccs2)cc1 (stereo not drawn)	Pf growth 48h 13µM
CC1Sc2ccc(S(=O)(=O)N3CCC(C(=O)N(C)Cc4ccco4)CC3)cc2NC1=O (stereo not drawn)	Pf growth 48h 12µM
CN(CC(=O)Nc1ccc(N2CCOCC2)cc1)C(=O)CCNC(=O)c1ccccc1Cl	none (no result: Shiga toxin inh, CHX counter, NS1 inh)
NC(CSCC(=O)O)C(=O)O (stereo not drawn)	none (no result: Sm TGR inh, NS1 inh)
CCCS(=O)(=O)N1CC(=O)N(c2ccccc2C)C(C)(C(=O)NC2CCCCC2)C1 (stereo not drawn)	none (no result: Shiga toxin inh, Pf growth 48h, CHX counter, Pf growth 96h, NS1 inh)
COC(=O)c1ccc(CSc2nnc(C)s2)cc1	Shiga toxin inh 67, CHX counter 38
CCCCCOC(=O)C1=C(C)NC(=O)NC1c1ccc(OC)cc1 (stereo not drawn)	NS1 inh inconclusive
COC(=O)CN1C(c2ccc(OC)cc2)=Nc2ccc(Cl)cc2C1c1ccccc1 (stereo not drawn)	Pf growth 48h 14.7µM, Pf growth 96h 10.4µM
O=C(NC(=S)Nc1ccc(S(=O)(=O)Nc2nccs2)cc1)c1ccc(F)cc1	Sm TGR inh 28µM
CCCCCCn1c(C(C)NC(=O)c2ccco2)nc2ccccc21 (stereo not drawn)	Sm TGR inh 40µM, Pf growth 48h inconclusive, CHX counter 12, Pf growth 96h inconclusive
O=C(NC(=S)Nc1sc2c(c1C(=O)O)CCCC2)c1ccccc1	CHX counter 12
COCCCn1cnc2oc3nc4ccccc4nc3c2c1=O	Shiga toxin inh 98.1, CHX counter 37.1
CC1Sc2ccc(S(=O)(=O)N3CCC(C(=O)N(C)Cc4ccccc4)CC3)cc2NC1=O (stereo not drawn)	Pf growth 48h 9.3µM, Pf growth 96h 5.9µM
CN(CCc1ccccc1)C(=O)CCc1nnc(Cc2ccc3c(c2)OCO3)o1	Sm TGR inh inconclusive, Pf growth 48h inconclusive, CHX counter 13, Pf growth 96h inconclusive
COC(=O)CCCC(=O)N1CCCC(C(=O)c2ccc(-c3ccccc3)cc2)C1 (stereo not drawn)	none
N#CCNC(=O)C1CC(=O)N(CCc2ccc(F)cc2)C1 (stereo not drawn)	Pf growth 96h inconclusive (no result: Shiga toxin inh)
Cc1cn([C@H]2C=C[C@@H](CO)O2)c(=O)[nH]c1=O	Shiga toxin inh 161.8!, CHX counter 51.9!, Pf growth 96h inconclusive
O=C(NC1CCCC1)C(c1cccs1)N(C(=O)c1ccco1)c1ccc2c(c1)OCCO2 (stereo not drawn)	Shiga toxin inh 52, Pf growth 48h inconclusive, CHX counter 15
Nc1ccccc1CCCC(=O)O	none (no result: Shiga toxin inh, Sm TGR inh, Pf growth 48h, CHX counter, Pf growth 96h)
COc1ccc(N=C/C=C2\C=C(c3ccccc3)OC(C)(C)O2)cc1	Sm TGR inh 40µM, Pf growth 48h inconclusive, CHX counter 17, Pf growth 96h inconclusive
O=C(Cc1ccccc1)Nc1ccc(NC(=O)c2cccc(Cl)c2)cc1	none
O=C1[C@H]2[C@H](ON3CCCC[C@H]23)C(=O)N1c1ccc(Cl)cc1	none
O=c1c2[nH]c3cccc(Cl)c3c2ncn1CC1CCCO1 (stereo not drawn)	Shiga toxin inh 49, CHX counter 23
Cc1ccc(-n2ncc3c(=O)n(CC(N)=O)cnc32)cc1	none
CCC1(c2ccccc2)NC(=O)N(CC#N)C1=O (stereo not drawn)	none (no result: NS1 inh)
COc1cc(C(=O)N2CCC(NC(=O)C(Cc3ccccc3)NC(C)=O)CC2)cc(OC)c1OC (stereo not drawn)	Pf growth 48h inconclusive, Pf growth 96h 12µM
COc1ccc(C(C)N2CC34C=CC(O3)C(C(=O)OCC(C)C)C4C2=O)cc1 (stereo not drawn)	Pf growth 96h 14.7µM
NC(=O)c1cc(S(=O)(=O)NCC2CCC(C(=O)Nc3ccc(Cl)cc3)CC2)cs1 (stereo not drawn)	none (no result: Shiga toxin inh, Pf growth 48h, CHX counter, Pf growth 96h, NS1 inh)
NC(=O)[C@H]1CC2(CC(c3cccc(NC(=O)COc4ccc(Cl)cc4)c3)=NO2)CN1C(=O)Cc1ccc([N+](=O)[O-])cc1 (stereo partly drawn)	Pf growth 48h 8.28µM, Pf growth 96h 11.7µM
CCN(Cc1ccccc1)C(=O)Cn1c(=O)n(CCC(=O)N2CCCCC2)c(=O)c2sccc21	Pf growth 96h inconclusive
CCC1Sc2ccc(S(=O)(=O)N3CCN(c4ccccc4)CC3)cc2NC1=O (stereo not drawn)	Pf growth 48h inconclusive, Pf growth 96h 10µM
COc1ccc(/C=C/C(=O)Nc2sc(C)c(C)c2C(=O)O)cc1	none (no result: Shiga toxin inh, Pf growth 48h, CHX counter, Pf growth 96h, NS1 inh)
COc1ccc2[nH]c3c(=O)n(Cc4ccncc4)cnc3c2c1	none
Cc1ccc(C(C(=O)NC2CCCC2)N(Cc2ccco2)C(=O)CCC(=O)Nc2cc(C)on2)cc1 (stereo not drawn)	Pf growth 48h inconclusive, Pf growth 96h 13.1µM
CC1(C)CC(=O)C2=C(C1)NC(=O)CC2c1ccccc1F (stereo not drawn)	none
N#Cc1nc(-c2cccs2)oc1NCc1ccco1	CHX counter 18 (no result: Pf growth 96h)
Cc1cc(C(=O)COC(=O)/C=C/c2cccc(Br)c2)c(C)n1C	Pf growth 48h inconclusive (no result: Shiga toxin inh, CHX counter, NS1 inh)
COc1cccc(C(C(=O)NC2CCCCC2)N(C(=O)c2ccccn2)c2cccnc2)c1 (stereo not drawn)	Pf growth 96h 1.7µM
O=C(Nc1ccc(Br)cc1)C1CCCC1	none
COc1ccc(OCCNC(=O)c2ccccc2Cl)cc1	Pf growth 96h inconclusive
Cc1cccc2cc(CN(Cc3ccco3)C(c3nnnn3CCc3ccccc3)C(C)C)c(=O)[nH]c12 (stereo not drawn)	Pf growth 48h 1.9µM
COc1cc(C(=S)N2CCOCC2)ccc1OC(=O)c1ccccc1	Sm TGR inh inconclusive, Pf growth 48h inconclusive
COc1cc(/C=N/O)ccc1OCc1ccccc1Cl	Shiga toxin inh 85.7, CHX counter 47.6
c1ccc(Cn2nnnc2C(c2cccnc2)N2CCN(C3CCCCC3)CC2)cc1 (stereo not drawn)	Pf growth 48h inconclusive, Pf growth 96h 13.1µM
O=C(/C=C/NNC(=O)c1ccccc1)c1ccc([N+](=O)[O-])cc1	Shiga toxin inh 87, CHX counter 38, Pf growth 96h inconclusive
O=C(Nc1ccccc1)c1cccc(C(=O)Nc2ccccc2)n1	Pf growth 96h inconclusive
Cn1c2ccccc2c(=O)c2cc(C#Cc3ccsc3)ccc21	Sm TGR inh inconclusive, CHX counter 9.3, Pf growth 96h inconclusive
CCOc1ccccc1-c1nc(-c2ccc(NC(=O)Cc3ccccc3OC)cc2)no1	Pf growth 48h 13.1µM, Pf growth 96h 3.7µM
CCN1CCN(C(c2ccccc2)c2c(O)cc(C)n(Cc3ccco3)c2=O)CC1 (stereo not drawn)	Sm TGR inh 4.5µM (no result: Shiga toxin inh, Pf growth 48h, CHX counter, Pf growth 96h, NS1 inh)
CCOC(=O)c1c(NC(=O)CSc2nnc(C)s2)sc2c1CCN(C)C2	Sm TGR inh 32µM, Pf growth 48h 6.6µM, Pf growth 96h inconclusive, NS1 inh inconclusive
